The target of experiment [1] is Casein kinase I isoform gamma-2 (Homo sapiens) (UniProt P78368). Conditions: at 1 µM.
Experiment [2] has as its target Casein kinase I isoform gamma-3 (Homo sapiens) (UniProt Q9Y6M4). As to conditions: at 0.1 µM.
The target is the same in experiment [3]. As to conditions: at 1 µM.
The target of experiment [4] is Cyclin-dependent kinase 1 (Homo sapiens) (UniProt P06493). As to conditions: at 0.1 µM.
For experiment [5] the target is unchanged. Conditions: at 1 µM.
Experiment [6] has as its target Cyclin-dependent kinase 2 (Homo sapiens) (UniProt P24941). Conditions: at 0.1 µM.
Experiment [7] has the same target. As to conditions: at 1 µM.
The target is the same in experiment [8]. Conditions: at 0.1 µM. This is another data set of the same source.
For experiment [9] the target is unchanged. Conditions: at 1 µM. This is another data set of the same source.
Experiment [10] has as its target T1, CDK3/Cyclin E (Homo sapiens) (UniProt P24864+Q00526). Conditions: at 0.1 µM.
Experiment [11] deals with T1, CDK3/Cyclin E (Homo sapiens). Conditions: at 1 µM.
Experiment [12] concerns the target Cyclin-dependent kinase 4 (Homo sapiens) (UniProt P11802). Conditions: at 0.1 µM.
Experiment [13] shares this target. Conditions: at 1 µM.
The target of experiment [14] is Cyclin-dependent kinase 5 (Homo sapiens) (UniProt Q00535). Conditions: at 0.1 µM.
Cyclin-dependent kinase 5 (Homo sapiens), sequence (Q00535 whole entry, looked up): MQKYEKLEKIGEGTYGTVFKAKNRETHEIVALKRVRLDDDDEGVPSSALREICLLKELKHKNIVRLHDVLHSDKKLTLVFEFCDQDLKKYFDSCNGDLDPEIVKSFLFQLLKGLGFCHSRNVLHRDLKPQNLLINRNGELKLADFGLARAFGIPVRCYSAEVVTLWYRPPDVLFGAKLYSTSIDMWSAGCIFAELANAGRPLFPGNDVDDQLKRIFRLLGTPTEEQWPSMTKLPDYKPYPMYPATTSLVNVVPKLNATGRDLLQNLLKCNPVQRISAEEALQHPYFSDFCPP
Experiment [15] has the same target. As to conditions: at 1 µM.
Experiment [16] addresses Cyclin-dependent kinase 6 (Homo sapiens) (UniProt Q00534). Conditions: at 0.1 µM.
For experiment [17] the target is unchanged. Conditions: at 1 µM.
Experiment [18] concerns the target Dual specificity protein kinase CLK2 (Homo sapiens) (UniProt P49760). Conditions: at 0.1 µM.
Experiment [19] shares this target. As to conditions: at 1 µM.
Experiment [20] deals with Dual specificity protein kinase CLK3 (Homo sapiens) (UniProt P49761). Conditions: at 0.1 µM.
Dual specificity protein kinase CLK3 (Homo sapiens), sequence (P49761 whole entry, looked up): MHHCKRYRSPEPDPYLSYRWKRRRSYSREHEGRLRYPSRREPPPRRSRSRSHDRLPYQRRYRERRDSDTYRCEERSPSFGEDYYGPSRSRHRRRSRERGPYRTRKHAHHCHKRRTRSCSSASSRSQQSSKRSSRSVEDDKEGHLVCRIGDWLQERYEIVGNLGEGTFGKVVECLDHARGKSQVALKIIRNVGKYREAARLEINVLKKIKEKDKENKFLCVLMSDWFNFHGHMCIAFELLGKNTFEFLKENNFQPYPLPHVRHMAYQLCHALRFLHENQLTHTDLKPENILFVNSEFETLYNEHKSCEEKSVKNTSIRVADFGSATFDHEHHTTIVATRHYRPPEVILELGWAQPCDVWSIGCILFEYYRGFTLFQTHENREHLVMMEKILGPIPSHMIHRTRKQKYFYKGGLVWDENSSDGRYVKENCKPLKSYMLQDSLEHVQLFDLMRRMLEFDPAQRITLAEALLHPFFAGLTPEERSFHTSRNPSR

What is called inhibition is the change of the read-out against control, counted positive when it falls.

Structures are written as SMILES.

Cyclin-dependent kinase 6 (Homo sapiens), sequence (Q00534 whole entry): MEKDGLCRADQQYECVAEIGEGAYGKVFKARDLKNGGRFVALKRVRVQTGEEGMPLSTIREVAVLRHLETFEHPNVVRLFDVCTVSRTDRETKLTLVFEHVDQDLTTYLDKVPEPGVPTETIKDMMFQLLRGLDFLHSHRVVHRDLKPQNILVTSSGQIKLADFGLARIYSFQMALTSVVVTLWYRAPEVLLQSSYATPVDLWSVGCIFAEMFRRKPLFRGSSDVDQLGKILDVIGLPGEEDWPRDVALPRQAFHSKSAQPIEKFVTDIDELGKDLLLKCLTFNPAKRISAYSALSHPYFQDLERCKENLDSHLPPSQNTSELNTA
Cyclin-dependent kinase 1 (Homo sapiens), sequence (P06493 whole entry, looked up): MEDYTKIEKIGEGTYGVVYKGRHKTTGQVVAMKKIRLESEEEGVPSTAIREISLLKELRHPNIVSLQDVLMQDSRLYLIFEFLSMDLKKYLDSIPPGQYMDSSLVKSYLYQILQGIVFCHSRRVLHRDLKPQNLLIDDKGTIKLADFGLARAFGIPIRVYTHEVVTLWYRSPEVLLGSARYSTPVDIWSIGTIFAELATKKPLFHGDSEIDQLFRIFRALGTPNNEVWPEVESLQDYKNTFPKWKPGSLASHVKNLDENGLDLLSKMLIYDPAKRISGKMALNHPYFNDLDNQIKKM
Casein kinase I isoform gamma-2 (Homo sapiens), sequence (P78368 whole entry, looked up, canonical isoform): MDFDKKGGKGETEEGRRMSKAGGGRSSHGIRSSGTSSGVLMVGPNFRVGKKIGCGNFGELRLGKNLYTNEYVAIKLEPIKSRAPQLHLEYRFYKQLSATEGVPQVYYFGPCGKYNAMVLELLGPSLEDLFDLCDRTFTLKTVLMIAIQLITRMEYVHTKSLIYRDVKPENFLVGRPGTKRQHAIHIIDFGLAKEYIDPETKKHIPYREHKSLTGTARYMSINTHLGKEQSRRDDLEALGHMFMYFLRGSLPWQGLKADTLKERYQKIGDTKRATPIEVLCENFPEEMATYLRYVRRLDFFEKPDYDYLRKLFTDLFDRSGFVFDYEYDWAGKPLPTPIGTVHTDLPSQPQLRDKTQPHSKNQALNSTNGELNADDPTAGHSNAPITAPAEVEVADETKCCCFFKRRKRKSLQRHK
T1 sequence (P24864 whole entry, looked up): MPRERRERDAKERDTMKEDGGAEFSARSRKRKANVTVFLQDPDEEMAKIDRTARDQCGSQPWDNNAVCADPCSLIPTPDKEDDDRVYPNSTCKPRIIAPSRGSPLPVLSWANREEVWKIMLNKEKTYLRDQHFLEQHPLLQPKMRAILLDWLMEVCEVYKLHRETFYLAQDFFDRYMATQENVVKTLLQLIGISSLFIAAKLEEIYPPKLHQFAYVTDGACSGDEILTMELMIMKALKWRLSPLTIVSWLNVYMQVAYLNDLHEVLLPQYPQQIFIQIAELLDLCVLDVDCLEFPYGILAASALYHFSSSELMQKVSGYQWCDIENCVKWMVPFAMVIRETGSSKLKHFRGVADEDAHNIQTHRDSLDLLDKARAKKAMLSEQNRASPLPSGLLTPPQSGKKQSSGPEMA
T1 sequence (Q00526 whole entry, looked up): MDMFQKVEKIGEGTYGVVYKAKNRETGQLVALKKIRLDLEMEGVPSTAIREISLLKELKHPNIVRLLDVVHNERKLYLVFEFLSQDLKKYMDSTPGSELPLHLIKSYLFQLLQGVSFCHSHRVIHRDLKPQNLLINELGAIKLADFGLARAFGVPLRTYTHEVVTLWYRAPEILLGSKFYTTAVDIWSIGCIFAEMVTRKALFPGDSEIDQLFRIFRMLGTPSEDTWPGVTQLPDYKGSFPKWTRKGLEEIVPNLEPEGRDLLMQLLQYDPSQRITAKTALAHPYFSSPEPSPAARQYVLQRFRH
Cyclin-dependent kinase 4 (Homo sapiens), sequence (P11802 whole entry): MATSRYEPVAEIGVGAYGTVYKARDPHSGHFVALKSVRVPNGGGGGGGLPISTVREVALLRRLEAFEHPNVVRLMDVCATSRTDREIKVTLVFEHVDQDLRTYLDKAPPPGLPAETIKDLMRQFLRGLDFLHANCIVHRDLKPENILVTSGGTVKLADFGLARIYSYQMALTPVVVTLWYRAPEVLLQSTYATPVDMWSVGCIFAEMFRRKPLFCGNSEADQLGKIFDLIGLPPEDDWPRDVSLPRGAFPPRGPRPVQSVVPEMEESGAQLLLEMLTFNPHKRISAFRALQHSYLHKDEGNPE
Casein kinase I isoform gamma-3 (Homo sapiens), sequence (Q9Y6M4 whole entry, looked up, canonical isoform): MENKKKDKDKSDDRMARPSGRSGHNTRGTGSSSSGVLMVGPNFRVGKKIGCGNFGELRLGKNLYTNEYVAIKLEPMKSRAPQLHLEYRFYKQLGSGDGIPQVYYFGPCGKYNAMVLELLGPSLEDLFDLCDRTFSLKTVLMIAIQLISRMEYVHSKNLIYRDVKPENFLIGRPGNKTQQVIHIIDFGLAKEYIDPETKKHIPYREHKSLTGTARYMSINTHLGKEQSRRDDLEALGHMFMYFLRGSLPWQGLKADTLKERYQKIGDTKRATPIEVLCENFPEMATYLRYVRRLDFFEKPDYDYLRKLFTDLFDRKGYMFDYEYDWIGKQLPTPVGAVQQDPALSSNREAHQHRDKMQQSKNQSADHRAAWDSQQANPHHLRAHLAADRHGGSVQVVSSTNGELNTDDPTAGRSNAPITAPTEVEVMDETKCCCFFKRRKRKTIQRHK
Dual specificity protein kinase CLK2 (Homo sapiens), sequence (P49760 whole entry, looked up): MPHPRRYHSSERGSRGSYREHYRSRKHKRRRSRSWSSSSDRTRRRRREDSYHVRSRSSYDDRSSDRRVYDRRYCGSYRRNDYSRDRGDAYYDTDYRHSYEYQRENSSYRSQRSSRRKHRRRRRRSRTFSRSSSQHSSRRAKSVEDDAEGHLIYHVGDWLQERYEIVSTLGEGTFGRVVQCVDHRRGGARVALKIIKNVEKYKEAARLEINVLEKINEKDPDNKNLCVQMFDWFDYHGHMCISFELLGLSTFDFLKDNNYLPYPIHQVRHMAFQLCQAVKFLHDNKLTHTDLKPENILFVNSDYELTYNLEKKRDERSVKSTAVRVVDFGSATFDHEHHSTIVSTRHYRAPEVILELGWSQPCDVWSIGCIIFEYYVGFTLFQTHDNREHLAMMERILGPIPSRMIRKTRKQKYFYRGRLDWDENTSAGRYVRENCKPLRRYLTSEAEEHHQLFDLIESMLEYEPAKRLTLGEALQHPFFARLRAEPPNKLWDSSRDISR

`COc1cc2c(cc1Nc1nc(Nc3ccsc3C(N)=O)c3cc[nH]c3n1)N(C(=O)CN(C)C)CCC2(C)C`: the inhibition in experiment [1] amounted to 20.6%; in experiment [2] it was 4.29%; in [3] it was 24.3%; in [4], 2.56%; in experiment [5] it was 6.04%; in experiment [6] it was 3.04%. In addition, the inhibition in [7] was -0.79%; in [8], 8.82%; in [9], 10.2%; in experiment [10], 8.96%; in [11], -1.09%; in [12], 5.42%. The inhibition in experiment [13] is 8.61%; in experiment [14] it was 6.36%; in experiment [15], 7.33%; in [16] it was 1.59%; in [17], 9.92%; in experiment [18], 29%. Also, the inhibition is 79.5% in experiment [19] and 2% in [20].
Consider `NC(=O)c1sc(-n2cnc3ccc(C(F)(F)F)cc32)cc1OCc1ccccc1Br`, for which the inhibition in experiment [1] was 4.58%; in experiment [2] it was 1.35%; in [3] it was 2.37%; in [4] it was -0.53%; in experiment [5] it was 1.01%; in experiment [6], 1.25%. In addition, the inhibition in experiment [7] is 1.52%; in [8], 1.94%; in experiment [9] it was 3.25%; in [10] it was 1.2%; in [11], -2.34%; in experiment [12], 1.68%. Moreover, the inhibition was 2.94% in experiment [13]; -0.39% in [14]; -0.71% in experiment [15]; -0.29% in [16]; 1.76% in [17]; 3.14% in [18]. The values for the inhibition in [19] and in experiment [20] were 27.6% and 2.31%, respectively.
As to `CC(=O)Nc1cccc(C#Cc2cncnc2Nc2ccc(OCc3cccc(F)c3)c(Cl)c2)c1`, the inhibition is 2.49% in experiment [1]; 2.41% in experiment [2]; 1.12% in experiment [3]; -0.4% in experiment [4]; 0.31% in experiment [5]; 0.72% in [6]. Moreover, the inhibition is 1.81% in experiment [7]; 2% in experiment [8]; 0.87% in [9]; 1.66% in experiment [10]; 0.86% in experiment [11]; 1.84% in experiment [12]. Besides, the inhibition in experiment [13] was 1.74%; in [14], 0.82%; in experiment [15] it was 0.21%; in experiment [16], -0.8%; in [17], -0.16%; in experiment [18], 2.3%. For the same compound, the values for the inhibition in experiment [19] and in experiment [20] were 1.56% and -0.12%, respectively.
On to `COc1ccc(CNC(=O)c2ccc(-c3cc(-c4nnc(C)o4)ccc3C)cc2)cc1`, for which the inhibition is 0.62% in [1]; 0.01% in experiment [2]; 0.83% in [3]; 1.08% in experiment [4]; 1.37% in [5]; -2.09% in experiment [6]. The inhibition is -1.7% in experiment [7]; 1.68% in [8]; 3.08% in [9]; 3.23% in [10]; -1.03% in [11]; 1.82% in experiment [12]. Besides, the inhibition in experiment [13] was 2.19%; in experiment [14], 1.52%; in [15] it was 1.19%; in experiment [16] it was -1.69%; in experiment [17] it was -2.05%; in [18], 0.99%. Also, the inhibition in experiment [19] is 2.3%; in [20], 2.46%.
With `COc1cc(Nc2nccc(Nc3ccc4c(C)n[nH]c4c3)n2)cc(OC)c1OC`, the inhibition in experiment [1] was 9.2%; in experiment [2] it was 0.39%; in [3], -0.68%; in [4], 0.71%; in experiment [5], 3.05%; in experiment [6], 0.73%. Moreover, the inhibition in experiment [7] was 3.22%; in [8], 2.32%; in experiment [9], 6.07%; in experiment [10], 1.75%; in [11], 4.99%; in [12], 2.86%. Besides, the inhibition in experiment [13] worked out at 3.18%; in experiment [14] it was 1.21%; in experiment [15] it was 2.36%; in experiment [16] it was 1.52%; in [17], 3.31%; in [18] it was 1.62%. Moreover, the inhibition is 2.36% in [19] and 0.25% in experiment [20].
As for `CCOc1ccc2c(-c3ccnc(Nc4cccc(C(F)(F)F)c4)n3)cnn2n1`, the inhibition in [1] turned out to be 3.07%; in experiment [2], 1.18%; in [3], 1.86%; in experiment [4], 0.34%; in [5] it was 6.63%; in experiment [6] it was 1.78%. The inhibition in experiment [7] stood at 8.89%; in experiment [8], 3.35%; in [9], 14.1%; in experiment [10], 2.12%; in [11], 1.6%; in experiment [12], 1.35%. The inhibition in [13] was 2.43%; in experiment [14] it was 0.66%; in experiment [15], 3.67%; in [16] it was -0.78%; in [17] it was 1.85%; in experiment [18] it was 24.2%. Further, the inhibition in experiment [19] came to 94.3%; in [20], 0.68%.
Turning to `CCn1c(-c2nonc2N)nc2c(C#CC(C)(C)O)nc(OC[C@H](N)c3ccccc3)cc21`, the inhibition in experiment [1] was determined as 5.45%; in [2], 1.72%; in experiment [3], 4.23%; in [4] it was 2.55%; in experiment [5], 0.95%; in [6], 3.52%. The inhibition is 4.36% in experiment [7]; 0.77% in [8]; 2.97% in [9]; -2.75% in experiment [10]; -0.33% in experiment [11]; 2.31% in experiment [12]. In addition, the inhibition in experiment [13] was 2.26%; in experiment [14], 1.23%; in experiment [15] it was 3.05%; in experiment [16], -3.58%; in experiment [17] it was -0.97%; in experiment [18], 1.87%. Also, the inhibition in experiment [19] was 12.1%; in [20], 1.29%.
On to `CN(C)CCOc1ccc(-c2nc(-c3ccncc3)c(-c3ccc4c(c3)CC/C4=N\O)[nH]2)cc1`, for which the inhibition amounted to 4.12% in experiment [1]; 3.08% in experiment [2]; 3.59% in [3]; 1.59% in experiment [4]; 5.87% in experiment [5]; 1.86% in experiment [6]. The inhibition in experiment [7] is 11.1%; in experiment [8], 6.01%; in experiment [9] it was 7.95%; in experiment [10], 3.78%; in experiment [11], -2.98%; in experiment [12], 2.94%. Further, the inhibition in experiment [13] is 6.21%; in experiment [14], 2.41%; in experiment [15], 5.88%; in experiment [16], 7.36%; in [17], 9.02%; in [18], -1.13%. Besides, the figures for the inhibition in [19] and in experiment [20] were 2.18% and 1.97%, respectively.
Regarding `CCc1nn2ncccc2c1-c1ccnc(NC2CC2)n1`, the inhibition in experiment [1] is 2.18%; in experiment [2] it was 1.24%; in [3], 0.68%; in experiment [4] it was 2.52%; in [5] it was 6.8%; in [6] it was 3.24%. The inhibition in experiment [7] was 10.4%; in [8] it was 2.25%; in [9], 9.7%; in experiment [10] it was -0.69%; in experiment [11], 2.56%; in [12], 5.47%. Further, the inhibition amounted to 17.6% in experiment [13]; 0.79% in experiment [14]; 6.84% in [15]; 0.16% in experiment [16]; 10.1% in [17]; 0.1% in experiment [18]. For the same compound, the results for the inhibition in experiment [19] and in experiment [20] were 3.21% and 0.31%, respectively.
For the compound `COC(=O)Nc1nc2ccc(Oc3ccc(NC(=O)Nc4cccc(Cl)c4)cc3)cc2[nH]1`, the inhibition was 1.64% in [1]; 0.53% in experiment [2]; 1.25% in experiment [3]; -0.02% in [4]; 0% in experiment [5]; -0.3% in experiment [6]. Moreover, the inhibition in experiment [7] is -1.22%; in experiment [8], 1.4%; in [9] it was 0.48%; in experiment [10], 1.02%; in experiment [11] it was -0.43%; in experiment [12], 0.18%. The inhibition in experiment [13] was 0.01%; in experiment [14], 0.3%; in experiment [15] it was -0.49%; in experiment [16] it was -0.37%; in [17], 3.51%; in [18] it was -1.9%. In addition, the results for the inhibition in experiment [19] and in [20] were -1.67% and 0.01%, respectively.
On to `COc1cc(/C=N/Nc2ncnc3[nH]ncc23)ccc1O`, for which the inhibition in [1] was found to be 25.1%; in experiment [2], 3.84%; in experiment [3], 20%; in experiment [4] it was 2.77%; in experiment [5] it was 15.8%; in [6], 3.26%. In addition, the inhibition was determined as 28.3% in experiment [7]; 4.7% in [8]; 13.9% in experiment [9]; 1.56% in experiment [10]; 6.95% in [11]; 2.99% in [12]. The inhibition in [13] was found to be 5.18%; in experiment [14], 2.93%; in [15] it was 16.3%; in experiment [16], 10.4%; in experiment [17] it was 15.9%; in experiment [18], 2.37%. For the same compound, the inhibition in experiment [19] amounted to 28.6%; in experiment [20], 2.85%.
As to `COc1ccc2[nH]c3c4[nH]c5ccc(OC)cc5c4c4c(c3c2c1)C(=O)NC4=O`, the inhibition in [1] turned out to be 3.1%; in experiment [2], 4.06%; in [3] it was 5%; in experiment [4], 0.17%; in [5], 3.22%; in experiment [6] it was 1.85%. Also, the inhibition in experiment [7] worked out at 3%; in [8], 3.64%; in experiment [9], 4.91%; in experiment [10], 2.31%; in experiment [11], 6.02%; in experiment [12], 2.56%. Also, the inhibition in experiment [13] came out at 7.55%; in [14], 1.11%; in experiment [15], 2.57%; in experiment [16] it was 2.91%; in experiment [17], 3.6%; in experiment [18] it was 5.12%. Also, the results for the inhibition in [19] and in [20] were 20.3% and 2.17%, respectively.
On to `CCn1c(-c2nonc2N)nc2c(C#CC(C)(C)O)ncc(OC3CCNCC3)c21`, for which the inhibition stood at 3.98% in [1]; 2.65% in experiment [2]; 3.15% in [3]; 2.33% in [4]; 2.34% in experiment [5]; 3.56% in [6]. For the same compound, the inhibition in experiment [7] was 1.76%; in experiment [8], 1.95%; in experiment [9], 3.09%; in experiment [10] it was -1.98%; in [11], -2.14%; in [12], 2.68%. Besides, the inhibition in experiment [13] was 3.11%; in experiment [14] it was 0.91%; in [15], 2.08%; in experiment [16] it was -2.96%; in experiment [17] it was -1.44%; in experiment [18] it was 2.21%. In addition, the inhibition stood at 18% in experiment [19] and 0.62% in experiment [20].

For the origin of these results see ChEMBL document CHEMBL1961873, “Compounds: GSK PKIS; Assays: Nanosyn kinase panel” (2012).
